# Only some compounds are listed: those with a hit (about 5.4% of all), similar ones and a draw of the others.
# PP1 inh: PP1-alpha phosphatase inhibitors, primary screen, counter-screen for PP5 inhibitor project, biochemical, fluorescence, OMFP substrate, single point; inhibition, % at 6.7 µM; purified PP1alpha; 0.9% of 320,000 active; Serine/threonine-protein phosphatase PP1-alpha catalytic subunit (Homo sapiens), P62136;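 active means inhibition above the mean inhibition of all tested compounds plus 3 SD, computed separately for each screening campaign, cut at about 15% in these data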
# Target sequence (P62136 whole entry, looked up): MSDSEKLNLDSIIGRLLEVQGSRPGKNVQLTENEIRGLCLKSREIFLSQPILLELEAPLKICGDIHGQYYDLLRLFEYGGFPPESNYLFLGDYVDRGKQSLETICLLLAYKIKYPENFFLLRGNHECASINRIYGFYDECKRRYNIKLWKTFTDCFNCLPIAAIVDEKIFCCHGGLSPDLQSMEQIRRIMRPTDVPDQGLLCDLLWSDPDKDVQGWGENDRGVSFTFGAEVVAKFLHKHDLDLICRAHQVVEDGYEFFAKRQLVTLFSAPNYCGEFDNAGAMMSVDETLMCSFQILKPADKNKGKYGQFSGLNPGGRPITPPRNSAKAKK
# Calb FLC: C. albicans growth inhibition with fluconazole, primary screen, CaCi-2 strain, Alamar Blue fluorescence. C. albicans CaCi-2 (fluconazole-resistant clinical isolate) + fluconazole, 48 h. growth inhibition, % (test concentration not listed). 0.57% of 300,000 active;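 active means growth inhibition above about 58% in most replicates, limit read from the data, passing the limit was not always enough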;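 further: all wells also contain fluconazole at 8 µg/ml as a sub-toxic cotreatment; 0% = median of DMSO wells and 100% = median of geldanamycin control wells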
# CSC inhib: cancer stem cell viability inhibitors, primary screen, luminescence. 1.1% of 300,000 active. cancer stem cell-like cells viability. AID 2717, 2010. inhibition, % at 7.5 µM; in the data active means inhibition above about 75%; tested in HMLE shEcad cells
# PP5 inh: PP5 phosphatase inhibitors, primary screen, biochemical, fluorescence; Serine/threonine-protein phosphatase 5 (Homo sapiens), P53041; purified PP5c, OMFP substrate fluorescence; inhibition, % at 6.7 µM; 0.18% of 320,000 active; AID 1987, 2009;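 active means inhibition above the campaign's mean inhibition across all tested compounds plus 3 SD, cut at about 9.5% in these data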;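 further: 0% = DMSO only and 100% = 100 µM cantharidin control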
# ALR inh: inhibitors of human ALR sulfhydryl oxidase, primary screen, biochemical, H2O2 detection, HRP-luminol luminescence, single point; 3.8% of 290,000 active; inhibition, % (test concentration not listed); AID 485317, 2010; FAD-linked sulfhydryl oxidase ALR (Homo sapiens), P55789; purified ALR, DTT oxidation;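 active means mean replicate inhibition above about 79%, with every replicate also reaching it, limit read from the data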
# Target sequence (P55789 whole entry, looked up): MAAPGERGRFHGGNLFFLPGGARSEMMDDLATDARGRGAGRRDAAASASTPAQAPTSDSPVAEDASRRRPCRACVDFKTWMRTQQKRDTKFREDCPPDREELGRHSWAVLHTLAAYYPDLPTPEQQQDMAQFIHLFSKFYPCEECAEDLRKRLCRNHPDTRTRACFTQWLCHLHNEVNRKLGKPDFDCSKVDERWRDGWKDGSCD
# The depositor's hits bear a star; ? = inconclusive; nt = not tested or not shown.
SMILES,PP1 inh,Calb FLC,CSC inhib,PP5 inh,ALR inh
Oc1ccc2ccccc2c1N=Nc1ccccn1,2,0,105*,5,-5
O=C1CC(/C=C/c2ccc(Cl)cc2)=Nc2ccccc2N1,3,17,-5,0,nt
COc1ccc(C2CC(c3ccccc3)=NN2c2ccc(S(N)(=O)=O)cc2)cc1OC (stereo not drawn),0,-4,-4,5,-17
C=CCOC(=O)C1=C(C)NC(SCC(=O)NC(=O)OCC)=C(C#N)C1c1cccnc1 (stereo not drawn),-4,99*,-16,1,2
COc1ccc(/C=C/C(=O)c2ccccc2O)cc1,1,-17,10,1,16
CC(NS(=O)(=O)c1ccc2c(c1)OCCCO2)C(=O)O (stereo not drawn),-2,-3,-5,1,-5
COc1ccnc(Oc2cccc(C(F)(F)F)c2)c1C(=O)N/C=N/OCc1ccccc1F,2,108*,7,4,1
Cc1[nH]n(-c2ccccc2)c(=O)c1-c1ccc(Cl)cc1,4,-8,13,-3,26
CC(=O)Nc1ccc2nc(NC(=O)CS(=O)(=O)c3ccccc3)sc2c1,0,-2,-11,-3,-19
COc1ccc(OCC(O)CN2CCN(c3ccc(Cl)cc3)CC2)cc1 (stereo not drawn),2,-2,25,1,1
CCCOc1cccc(-c2nn(-c3ccccc3)cc2/C=C(\C#N)C(=O)NCCCn2ccnc2)c1,14,-5,8,4,nt
Cn1c(N)c(N2CCN(c3ccccc3)CC2)c(=O)[nH]c1=O,-2,7,-2,3,98*
O=C(COc1ccc(C(F)(F)F)cc1[N+](=O)[O-])Nc1cccc(C(F)(F)F)c1,0,2,-10,2,-12
CC1=C([N+](=O)[O-])C(c2ccc(O)c(O)c2)NC(=O)N1 (stereo not drawn),-5,nt,-8,0,99*
Cc1csc(NC(=O)c2ccc(COc3ccccc3)o2)n1,3,3,79*,1,1
COc1ccc(NC(=O)CN2C(=O)NC(C)(c3ccc4c(c3)OCCO4)C2=O)cc1S(N)(=O)=O (stereo not drawn),nt,nt,-18,nt,0
COc1cc(/C=N/NC(=O)CSc2n[nH]c(=O)[nH]c2=O)cc(OC)c1O,-2,10,8,3,98*
CC(C)(C)c1ccc(C(=O)NCCCN2CCN(CCCNC(=O)c3ccc(C(C)(C)C)cc3)CC2)cc1,0,-2,102*,4,-1
Nc1nc(-c2ccc3ccccc3c2)cs1,0,?,nt,2,98*
Cc1ccc(CNC(=O)CS(=O)Cc2nc(-c3ccccc3Cl)oc2C)cc1 (stereo not drawn),-2,-2,-8,2,95*
Cc1ccc(N2C(=O)CSC2c2ccc3c(c2)OCO3)cc1 (stereo not drawn),-1,23,-3,-2,99*
COc1ccc(Br)cc1/C=C/c1ccc2cccc(O)c2n1,15,-6,28,0,-4
CC(OC(=O)CCc1nc2ccccc2c(=O)[nH]1)C(=O)Nc1ncc(Cl)cc1Cl (stereo not drawn),-2,-2,-17,1,7
O=C(O)CCc1[nH]c2ccccc2c1Sc1ccccc1,4,41,13,-1,99*
C=CCNC(=O)CC(=O)N/N=C/c1ccc(C(=O)OC)cc1,-2,0,-5,-1,-3
SMILES,PP1 inh,Calb FLC,CSC inhib,PP5 inh,ALR inh
Fc1cccc(Cn2ccc(-c3ccc4c(c3)OCO4)n2)c1,0,-34,6,3,11
C#CCOCCOCCOCCNc1nc(N2CCN(C(=O)CCCCCCCCCCNC(=O)[C@H](CCCCN)n3cc(CCO)nn3)CC2)nc(N2CCN(C(=O)CCCCCCCCCCNC(=O)[C@H](CCCCN)n3cc(CCCC(=O)O)nn3)CC2)n1,0,nt,0,1,-13
O=C(NCC(O)c1ccc([N+](=O)[O-])cc1)C(c1ccccc1)c1ccccc1 (stereo not drawn),-1,7,-10,0,-2
COc1cc(NC2c3ccccc3C(=O)N2c2cc(C)ccn2)cc(OC)c1OC (stereo not drawn),2,-2,-4,2,95*
Cc1ccc(Oc2ccc(C(=O)NC3CCSC3=O)cn2)cc1 (stereo not drawn),-3,-1,-5,1,99*
CCOc1ccc(Nc2nc3ccccc3n2C)cc1,-1,-4,-4,2,94*
O=C(O)c1ccc(N=c2oc3cc(O)ccc3cc2C(=O)NCc2ccccc2)cc1,7,-5,14,-2,90*
CCC(=O)NC(=S)Nc1ccc(NC(=O)c2cccnc2)cc1,0,-11,-9,0,-8
COc1ccccc1OCCNC(=O)c1cccs1,-5,-12,-9,2,-18
COC(=O)c1ccc(/C=C2/SC(=S)N(CCCC(=O)Nc3ccc(O)cc3)C2=O)cc1,16*,13,18,1,nt
O=C1OCC(CO)(CO)N=C1NNc1ccc(Cl)c(Cl)c1,0,?,12,0,100*
Cc1cc(NCc2ccccn2)n2nc(C)c(-c3ccc(Cl)cc3)c2n1,1,15,77*,3,-11
O=C(CSC(=S)N1CCOCC1)c1cc2ccccc2oc1=O,0,-3,3,0,96*
Cc1ccc(NC(=O)CCCn2c(=S)[nH]c3ccsc3c2=O)cc1C,-1,36,-4,1,84*
Nc1ccccc1C(=O)N=Nc1[nH]c(N)c2ccccc12,-1,-26,-3,2,-3
CN1CCN(C(=S)c2ccc([N+](=O)[O-])cc2)CC1,-2,-9,nt,1,7
O=C1CC(N2CCN(c3ccc(Cl)cc3)CC2)C(=O)N1c1ccc(F)cc1 (stereo not drawn),-2,8,-4,2,24
COC(=O)NCC(c1ccco1)N1CCN(c2ccc(F)cc2)CC1 (stereo not drawn),3,-16,-5,3,92*
COc1cc2c(cc1OC)-c1cc(Nc3ccc(F)cc3)nc(=O)n1CC2,-2,-2,5,4,-3
COc1ccc(NC(=O)C/C(C)=N/NC(=O)c2cnccn2)cc1,0,-15,2,0,11
CC(C)Cn1c(N)c(/C=N/NC(=O)c2ccc(Cl)cc2)c(=O)n(C)c1=O,-4,1,2,-6,0
Cc1cc(S(=O)(=O)Nc2cccc(Cl)c2)c(C)s1,1,-53,-5,3,-1

# Screens (PubChem)
